# Test results: PubChem BioAssay
# Calls of active or inactive are those of the source.
# Columns and labels:
# [1] = binders of probe aFSTL3 on microarray, primary screen, stem cell growth factor project, biochemical, small-molecule microarray, fluorescence 635/667 (AID 1064); conditions: higher = more signal;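 further: measures binding of the biotinylated anti-FSTL3 antibody to printed compounds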
# [2] = binders from COS7 lysate, DM2A8 probe, primary screen, torsin A project, cell lysate, small-molecule microarray, fluorescence 635/667 (AID 1065); conditions: higher = more signal, COS7 lysate expressing mutant human TOR1A
# [3] = binders of probe aFGF2 on microarray, primary screen, stem cell growth factor project, biochemical, small-molecule microarray, fluorescence 635/667 (AID 1067); conditions: higher = more signal;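 further: measures binding of biotinylated aFGF2 protein to printed compounds on slides; z-score merges feature fluorescence and signal-to-noise across triplicate slides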
# [4] = binders of probe aFGF10 on microarray, primary screen, stem cell growth factor project, biochemical, small-molecule microarray, fluorescence 635/667 (AID 1071); conditions: higher = more signal;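 further: score merges 667 nm spot intensity and signal to noise from triplicate slides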
# [5] = target: Neurogenic locus notch homolog protein 2 (Homo sapiens) (UniProt Q04721); assay: Notch2 binders on small-molecule microarrays, primary screen, biochemical, small-molecule microarray, 635 nm fluorescence, stem cell growth factors (AID 1073); conditions: Notch2 binding, higher = more signal
# [6] = target: Pro-neuregulin-1, membrane-bound isoform (Homo sapiens) (UniProt Q02297); assay: NRG1 binders on small-molecule microarrays, primary screen, psychiatric disease protein project, biochemical, small-molecule microarray, fluorescence 635/667 (AID 1075); conditions: NRG1 binding, 635 nm fluorescence, higher = more signal;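 further: score combines 667 nm spot fluorescence with signal to noise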
# [7] = test system: Neuregulin-1 EGF-like domain; assay: binders of neuregulin-1 EGF-like domain, primary screen, biochemical, small-molecule microarray, 635 nm fluorescence (AID 1081); conditions: small-molecule microarray binding, higher = more signal;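 further: binding of the protein to compounds printed on small-molecule microarray slides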
# [8] = FRG1 promoter luciferase signal modulators, primary screen, FRG1 inhibition for FSHD, cell-based, C2C12 myotubes, firefly/Renilla luciferase, luminescence (AID 1084); conditions: higher = more signal, called active from +8 up or from −8 down
# [9] = binders of probe aFST on microarray, primary screen, stem cell growth factor project, biochemical, small-molecule microarray, fluorescence 635/667 (AID 1086); conditions: higher = more signal;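 further: score merges 667 nm fluorescence with signal-to-noise of each printed compound spot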
# [10] = binders of probe aHhip on microarray, primary screen, stem cell growth factor project, biochemical, small-molecule microarray, fluorescence 635/667 (AID 1087); conditions: higher = more signal;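 further: score merges spot fluorescence at 667nm with spot signal to noise ratio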
# [11] = test system: PRMT1 (protein arginine N-methyltransferase 1); assay: PRMT1 binders on small-molecule microarrays, primary screen, biochemical, small-molecule microarray, 635 nm fluorescence (AID 1088); conditions: small-molecule microarray binding, higher = more signal;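 further: binding of Prmt1 protein to compounds spotted on small-molecule microarray slides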
# [12] = yeast growth modulation, basal conditions, primary screen, YJM789 clinical isolate, OD600, 24 h (AID 1089);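 further: growth of clinical yeast isolate S. cerevisiae YJM 789 seeded 1000 cells per well; test concentration not given here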; conditions: S. cerevisiae YJM789 growth, higher = more signal, called active from +8 up or from −8 down
# [13] = fission yeast growth modulation, primary screen, strain 972, OD600, 24 h, no modulator (AID 1090);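 further: basal condition with compound alone and no growth modifier present; test concentration not given here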; conditions: S. pombe 972 growth, higher = more signal, called active from +8 up or from −8 down
# [14] = S. cerevisiae growth modulation with rapamycin, primary screen, strain BY4716, OD600, 96 h (AID 1091); conditions: higher = more signal, called active from +8 up or from −8 down; further: test concentration not given here
# [15] = target: Torsin-1A-interacting protein 2 (Homo sapiens) (UniProt Q8NFQ8); assay: LULL1 binders on small-molecule microarray, primary screen, cell lysate, human LULL1 lysate, 635/667 nm fluorescence (AID 1092); conditions: hLULL1 lysate binding, 635 nm fluorescence, higher = more signal;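 further: probe is lysate of COS7 cells overexpressing human LULL1; score merges per-feature 667 nm fluorescence with signal-to-noise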
# [16] = E. coli growth modulation, two-sided OD650, primary screen, E. coli filamentation project, strain DRC41, 24 h (AID 1093); conditions: OD650, 24 h, higher = more signal, called active from +8 up or from −8 down;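 further: MC1000 strain lacking acrAB efflux and sulA so SOS filamentation is blocked; test concentration not given here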
# [17] = small-molecule microarray binders of probe aLefty2, primary screen, biochemical, biotinylated probe, 635/667 nm fluorescence (AID 1094); conditions: higher = more signal;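 further: score merges spot fluorescence near 667 nm with spot signal-to-noise ratio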
# [18] = test system: Noggin (protein binding on small-molecule microarray); assay: Noggin binders on small-molecule microarray, primary screen, biochemical, 635/667 nm fluorescence (AID 1095); conditions: 635 nm fluorescence, higher = more signal;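 further: score merges 667 nm feature fluorescence with signal to noise over triplicate slides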
# [19] = target: Neurogenic locus notch homolog protein 3 (Homo sapiens) (UniProt Q9UM47); assay: NOTCH3 binders on small-molecule microarray, primary screen, biochemical, 635/667 nm fluorescence (AID 1096); conditions: NOTCH3 binding, 635 nm fluorescence, higher = more signal
# [20] = small-molecule microarray binders of probe aEGFR, primary screen, biochemical, biotinylated probe, 635/667 nm fluorescence (AID 1097); conditions: higher = more signal;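 further: probe is a biotinylated anti-EGFR antibody binding compounds printed on slides; score combines fluorescence near 667 nm and signal to noise of each spot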
# Sequence of Neurogenic locus notch homolog protein 3 (Homo sapiens) (Q9UM47 whole entry, looked up): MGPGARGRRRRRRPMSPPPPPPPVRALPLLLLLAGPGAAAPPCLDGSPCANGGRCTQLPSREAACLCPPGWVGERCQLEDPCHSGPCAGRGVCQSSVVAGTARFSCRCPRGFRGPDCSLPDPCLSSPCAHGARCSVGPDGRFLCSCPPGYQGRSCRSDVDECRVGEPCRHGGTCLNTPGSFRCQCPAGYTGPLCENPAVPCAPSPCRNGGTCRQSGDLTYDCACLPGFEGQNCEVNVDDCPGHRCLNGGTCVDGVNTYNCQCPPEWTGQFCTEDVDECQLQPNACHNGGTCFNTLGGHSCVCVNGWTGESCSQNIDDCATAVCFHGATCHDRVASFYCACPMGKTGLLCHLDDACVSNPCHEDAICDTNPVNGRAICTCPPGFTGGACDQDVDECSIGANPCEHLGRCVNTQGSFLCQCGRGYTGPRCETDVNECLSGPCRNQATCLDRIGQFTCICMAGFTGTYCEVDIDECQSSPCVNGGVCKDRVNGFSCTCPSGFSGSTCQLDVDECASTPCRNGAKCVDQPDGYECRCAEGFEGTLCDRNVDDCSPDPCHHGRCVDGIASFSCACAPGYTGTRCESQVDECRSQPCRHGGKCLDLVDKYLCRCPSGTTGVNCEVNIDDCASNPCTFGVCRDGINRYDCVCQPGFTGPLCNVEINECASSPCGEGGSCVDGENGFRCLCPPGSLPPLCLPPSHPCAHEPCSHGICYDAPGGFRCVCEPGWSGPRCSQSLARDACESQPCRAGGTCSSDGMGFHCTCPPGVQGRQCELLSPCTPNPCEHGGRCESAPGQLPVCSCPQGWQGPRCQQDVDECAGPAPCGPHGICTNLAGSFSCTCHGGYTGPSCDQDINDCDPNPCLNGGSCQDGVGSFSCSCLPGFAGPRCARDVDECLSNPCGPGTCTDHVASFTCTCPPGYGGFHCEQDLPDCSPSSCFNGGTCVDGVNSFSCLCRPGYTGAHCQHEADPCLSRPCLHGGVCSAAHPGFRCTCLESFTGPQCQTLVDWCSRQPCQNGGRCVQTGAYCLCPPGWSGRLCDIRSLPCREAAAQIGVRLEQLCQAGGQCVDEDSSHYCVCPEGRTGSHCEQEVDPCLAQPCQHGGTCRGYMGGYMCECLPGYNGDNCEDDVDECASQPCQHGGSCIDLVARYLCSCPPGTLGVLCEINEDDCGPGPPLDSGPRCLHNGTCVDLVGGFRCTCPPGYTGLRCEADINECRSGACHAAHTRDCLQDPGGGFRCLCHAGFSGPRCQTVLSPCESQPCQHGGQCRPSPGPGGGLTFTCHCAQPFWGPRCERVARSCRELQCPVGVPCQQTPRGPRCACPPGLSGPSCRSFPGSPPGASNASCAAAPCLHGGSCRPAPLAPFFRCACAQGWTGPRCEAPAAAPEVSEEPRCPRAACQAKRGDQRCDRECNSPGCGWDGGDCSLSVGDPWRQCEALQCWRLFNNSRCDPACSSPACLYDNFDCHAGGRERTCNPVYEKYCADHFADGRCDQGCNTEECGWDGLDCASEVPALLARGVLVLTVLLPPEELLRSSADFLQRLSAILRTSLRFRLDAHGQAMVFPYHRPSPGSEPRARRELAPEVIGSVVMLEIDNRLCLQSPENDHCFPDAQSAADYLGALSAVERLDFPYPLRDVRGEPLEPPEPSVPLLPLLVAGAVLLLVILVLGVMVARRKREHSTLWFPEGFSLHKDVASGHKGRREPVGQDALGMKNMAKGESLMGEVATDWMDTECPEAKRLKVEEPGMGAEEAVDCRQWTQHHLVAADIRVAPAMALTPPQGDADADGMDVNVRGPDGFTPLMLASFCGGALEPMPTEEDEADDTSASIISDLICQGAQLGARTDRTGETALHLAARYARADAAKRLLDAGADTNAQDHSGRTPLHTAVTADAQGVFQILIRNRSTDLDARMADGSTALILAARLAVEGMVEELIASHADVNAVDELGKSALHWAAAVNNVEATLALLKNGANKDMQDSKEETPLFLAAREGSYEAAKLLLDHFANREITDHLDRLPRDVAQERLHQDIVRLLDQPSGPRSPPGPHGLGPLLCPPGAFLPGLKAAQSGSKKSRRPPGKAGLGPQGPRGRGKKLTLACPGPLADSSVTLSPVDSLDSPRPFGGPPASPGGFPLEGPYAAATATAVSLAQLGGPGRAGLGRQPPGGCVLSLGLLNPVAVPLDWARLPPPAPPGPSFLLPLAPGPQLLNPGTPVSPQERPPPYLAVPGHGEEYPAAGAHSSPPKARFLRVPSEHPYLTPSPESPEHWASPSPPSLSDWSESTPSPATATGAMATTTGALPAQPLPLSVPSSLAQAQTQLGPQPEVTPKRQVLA
# Sequence of Pro-neuregulin-1, membrane-bound isoform (Homo sapiens) (Q02297 whole entry, looked up, the tested form may be a part, canonical isoform): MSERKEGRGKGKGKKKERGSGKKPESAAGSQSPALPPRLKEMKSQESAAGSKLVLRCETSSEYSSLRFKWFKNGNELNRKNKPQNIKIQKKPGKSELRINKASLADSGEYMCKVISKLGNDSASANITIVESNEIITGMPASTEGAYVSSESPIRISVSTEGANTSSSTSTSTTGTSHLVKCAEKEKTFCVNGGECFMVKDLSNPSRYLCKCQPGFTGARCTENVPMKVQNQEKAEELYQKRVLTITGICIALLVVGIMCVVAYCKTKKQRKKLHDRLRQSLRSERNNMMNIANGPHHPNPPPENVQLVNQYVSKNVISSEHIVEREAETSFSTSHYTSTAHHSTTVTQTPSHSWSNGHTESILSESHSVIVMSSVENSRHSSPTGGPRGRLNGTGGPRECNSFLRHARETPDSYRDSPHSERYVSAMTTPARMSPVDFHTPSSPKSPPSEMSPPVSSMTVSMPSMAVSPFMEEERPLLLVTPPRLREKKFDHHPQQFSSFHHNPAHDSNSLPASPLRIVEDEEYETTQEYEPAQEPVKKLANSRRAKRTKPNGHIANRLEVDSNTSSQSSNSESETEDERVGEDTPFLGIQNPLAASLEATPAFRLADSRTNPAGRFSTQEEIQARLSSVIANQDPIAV
# Sequence of Torsin-1A-interacting protein 2 (Homo sapiens) (Q8NFQ8 whole entry, looked up): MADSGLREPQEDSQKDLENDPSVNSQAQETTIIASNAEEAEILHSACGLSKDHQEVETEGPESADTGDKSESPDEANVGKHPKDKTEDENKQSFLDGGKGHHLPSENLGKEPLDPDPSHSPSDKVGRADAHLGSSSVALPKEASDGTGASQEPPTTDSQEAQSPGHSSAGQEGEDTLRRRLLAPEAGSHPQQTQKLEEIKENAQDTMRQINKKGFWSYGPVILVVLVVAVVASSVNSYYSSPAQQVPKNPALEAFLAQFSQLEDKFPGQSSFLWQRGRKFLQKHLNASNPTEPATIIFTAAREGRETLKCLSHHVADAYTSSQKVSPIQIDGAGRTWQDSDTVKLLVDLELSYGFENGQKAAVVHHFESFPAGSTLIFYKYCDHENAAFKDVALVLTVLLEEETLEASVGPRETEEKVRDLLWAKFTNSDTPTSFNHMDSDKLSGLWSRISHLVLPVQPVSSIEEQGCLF
SMILES,composite z-score [1],composite z-score [2],composite z-score [3],composite z-score [4],composite z-score [5],composite z-score [6],composite z-score [7],z-score [8],composite z-score [9],composite z-score [10],composite z-score [11],z-score [12],z-score [13],z-score [14],composite z-score [15],z-score [16],composite z-score [17],composite z-score [18],composite z-score [19],composite z-score [20]
CN1C(=O)C2C=CC(C(O)c3ccccn3)N(N(c3ccccc3)c3ccccc3)C2C1=O (stereo not given),0.733,0.0014,0.0276,0.0491,0.594,0.899,0.622,0.164 (inactive),0.613,0.245,0.412,1.13 (inactive),0.863 (inactive),0.491 (inactive),1.87,-0.828 (inactive),0.235,-0.112,-0.343,0.0353
NC(=O)NCC#Cc1ccc2c(c1)[C@]1(C(=O)N2)[C@H](C(=O)NC[C@H](O)c2ccccc2)[C@H]2C(=O)O[C@H](c3ccccc3)[C@H](c3ccccc3)N2[C@@H]1c1ccc(OCCO)cc1,0.565,0.699,-0.031,0.852,0.103,0.897,0.537,1.71 (inactive),0.0377,-0.131,0.889,2.75 (inactive),0.682 (inactive),3.73 (inactive),1.21,1.63 (inactive),0.156,-0.0728,0.0556,-0.0078
CCCC[C@@H]1C[C@H]1[C@@H](NC(=O)c1cccs1)c1ccc(C(F)(F)F)cc1,0.211,-0.0988,-0.0783,-0.618,-0.845,-0.265,-0.743,-0.878 (inactive),0.0353,0.948,0.183,1.19 (inactive),1.01 (inactive),-0.0454 (inactive),-0.683,-1.72 (inactive),-0.0009,-0.345,-0.182,-0.168
C[C@]1(C(=O)NC2CC2)c2ccccc2C(=O)N(Cc2ccccc2)[C@H]1c1ccc(CO)cc1,0.942,-0.729,-0.116,-0.796,-0.956,-0.145,0.659,-1.69 (inactive),-0.346,-0.511,-1.09,-0.653 (inactive),-1.75 (inactive),-0.785 (inactive),-0.488,1.84 (inactive),-0.0873,-0.918,-1.59,-0.278
COCCOC(=O)N1C(=O)[C@@]2(c3cc(C#CC4=CCCCC4)ccc31)[C@H](c1ccc(OCCO)cc1)N1[C@H](c3ccccc3)[C@H](c3ccccc3)OC(=O)[C@H]1[C@@H]2C(=O)NC[C@H](O)c1ccccc1,0.82,0.366,-0.0032,0.246,1.24,-0.118,1.15,0.745 (inactive),1.44,0.187,1.54,2.04 (inactive),0.798 (inactive),5.7 (inactive),2.6,0.546 (inactive),0.789,1.11,1.07,0.108
CC(C)C[C@@H]1NC(=O)[C@@H]2C[C@H](C(=O)NCCCCCN)[C@H](c3ccc(O)cc3)N2C1=O,0.347,0.174,-0.0909,0.335,0.727,1.26,1.3,-0.375 (inactive),0.371,0.0854,1.57,0.563 (inactive),0.32 (inactive),0.965 (inactive),2.57,-0.687 (inactive),-0.109,1.47,0.894,-0.0078
CCCC[C@@H]1C[C@H]1[C@@H](NC(=O)c1ccccc1)c1ccc(C(F)(F)F)cc1,0.79,-1.02,-0.0908,-0.333,-0.601,-0.612,-0.521,-0.858 (inactive),0.0249,-0.175,-0.914,0.82 (inactive),0.987 (inactive),0.151 (inactive),-0.962,-0.582 (inactive),0.161,0.337,-0.769,-0.15
O=C1OCCC=C[C@H]2OC34C=CCN(Cn5nnc6ccccc65)C(=O)[C@H]3N(CCCCCCO)C(=O)[C@@H]4C12 (stereo not given in full),0.603,0.134,-0.129,-0.612,-1.29,-0.207,1.11,-0.229 (inactive),-0.564,-0.134,-0.0465,0.298 (inactive),0.577 (inactive),0.194 (inactive),0.529,-0.369 (inactive),-0.0741,-1.09,-0.36,-0.354
O=C1C2C=CC(C(O)c3ccccc3)N(Nc3ccccc3F)C2C(=O)N1c1ccccc1 (stereo not given),-0.283,0.932,0.0248,0.373,0.99,0.801,0.834,-2.14 (inactive),0.444,-0.191,0.101,0.181 (inactive),0.815 (inactive),0.285 (inactive),2.61,-0.106 (inactive),-0.0381,-0.0199,0.023,-0.067
[N-]=[N+]=NCc1ccccc1C[C@@]1(C(=O)N2CCOCC2)N=C(c2ccc(OCCCO)cc2)O[C@@H]1c1ccccc1,0.458,0.572,0.0654,1,1.44,1.79,1.1,-4.48 (inactive),0.705,0.0749,1.42,-1.11 (inactive),-1.72 (inactive),33 (active),3.33,0.386 (inactive),0.349,-0.519,0.553,0.801
